Screening data: PubChem, Johns Hopkins Ion Channel Center
Sampled rows, rich in hits. Any-hit rate of the full collection: about 1.6%.
KCNQ2 enhance – potentiators of rat KCNQ2 potassium channel; B-score at 10 µM; O88943; CHO-K1 KCNQ2, FluxOR thallium flux fluorescence; active compounds read high; 0.54% of 310,000 active;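 active = fluorescence ratio B-score at least 3 SD of library B-scores, with initial fluorescence B-score within 3 of them, cut at about 5.3 in these data; same plate scores as AID 2156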;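 note: B-score of peak minus minimum over baseline fluorescence ratio after K+ and Tl+ stimulus; positive B-score means potentiation of KCNQ2 with more thallium influx and brighter signal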
KCNQ2 block – inhibitors of rat KCNQ2 potassium channel; O88943; CHO-K1 KCNQ2, FluxOR thallium flux, 20 min; active compounds read low; B-score at 10 µM; 1.1% of 310,000 active;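 active = fluorescence ratio B-score at most minus 3 library SDs, with starting brightness B-score within 2 library SDs, cut at about -5.5 in these data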
Kir21 confirm – confirmation of mouse Kir2.1 potassium channel inhibitors; Kir2.1-expressing cells, FluxOR thallium flux fluorescence; active compounds read low; 41% of 2,300 active; AID 2032; Tl flux remaining, % of negative control (active compounds read low), % at 10 µM; shares compounds with KCNQ2 enhance;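 active = Primary-screen hit whose thallium flux fell at least 3 control SD below untreated wells in both duplicates, with normal baseline fluorescence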
HEK293 Tl flux – counter-screen for Kir2.1 inhibitors: effect in parental HEK293 cells; shares compounds with KCNQ2 enhance; FluxOR thallium flux fluorescence; 0% = unstimulated blank wells; FluxOR signal as % of negative control (100 = no effect), % at 10 µM; 19% of 2,300 active;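 active = dye signal at least 3 control SD above or below untreated wells in both duplicates, raw fluorescence within 3, either direction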;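 note: percent is based on the flux ratio of peak minus minimum fluorescence over baseline F0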
CHO-K1 ctr – parental CHO-K1 activity in KCNQ2 potentiator counter-screen; shares compounds with KCNQ2 enhance; parental CHO-K1 cells, FluxOR thallium flux fluorescence; zero = vehicle mean+3SD, 100% = vehicle-minus-blank window; activity increase over 3SD of controls, % at 10 µM; 43% of 1,200 active; AID 2282;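 active = signal rise of at least 3 SD above the untreated control mean, in both duplicate wells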;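 note: counter screen of KCNQ2 potentiator hits so any rise reflects channel-independent effects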
KCNQ1 sel pot – selectivity of KCNQ2 potentiators: effect on human KCNQ1; activation over 3SD threshold, % at 10 µM; shares compounds with KCNQ2 enhance; AID 2283; CHO KCNQ1 stable, FluxOR thallium flux fluorescence; beyond 3SD, as % of vehicle-control signal; 28% of 1,200 active;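 active = fluorescence ratio rise of at least 3 SD of vehicle wells above their mean, in both replicate wells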
KCNQ2 pot confirm – confirmation of rat KCNQ2 potassium channel potentiators; AID 2287; potentiation, less the hit threshold, % at 10 µM; CHO-KCNQ2 cells, FluxOR thallium flux fluorescence; 68% of 1,200 active; shares compounds with KCNQ2 enhance;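 active = fluorescence ratio rising 3 SD or more over the vehicle control mean in both replicates, plus primary screen hit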;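 note: peak minus minimum thallium fluorescence divided by baseline after K/Tl stimulus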
Kir21 spec – selectivity of KCNQ2 potentiators: effect on mouse Kir2.1. activity over 3SD threshold, % at 10 µM. shares compounds with KCNQ2 enhance. AID 2345. 2% of 1,200 active. HEK293 Kir2.1, FluxOR thallium flux fluorescence;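 active = fluorescence ratio rise of at least 3 SD above the vehicle-control mean, seen in both replicates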
KCNQ2 W236L MoA – potentiates the retigabine-insensitive rat KCNQ2 W236L mutant channel; AID 2558; 10% of 940 active; shares compounds with KCNQ2 enhance; CHO KCNQ2-W236L, automated patch clamp current; current increase over 3SD of negative controls (%), active compounds read high, % at 25 µM;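 active = current increase at least 3 SD of the untreated controls above them in both duplicate recordings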
Target sequence (O88943 whole entry W236L, looked up): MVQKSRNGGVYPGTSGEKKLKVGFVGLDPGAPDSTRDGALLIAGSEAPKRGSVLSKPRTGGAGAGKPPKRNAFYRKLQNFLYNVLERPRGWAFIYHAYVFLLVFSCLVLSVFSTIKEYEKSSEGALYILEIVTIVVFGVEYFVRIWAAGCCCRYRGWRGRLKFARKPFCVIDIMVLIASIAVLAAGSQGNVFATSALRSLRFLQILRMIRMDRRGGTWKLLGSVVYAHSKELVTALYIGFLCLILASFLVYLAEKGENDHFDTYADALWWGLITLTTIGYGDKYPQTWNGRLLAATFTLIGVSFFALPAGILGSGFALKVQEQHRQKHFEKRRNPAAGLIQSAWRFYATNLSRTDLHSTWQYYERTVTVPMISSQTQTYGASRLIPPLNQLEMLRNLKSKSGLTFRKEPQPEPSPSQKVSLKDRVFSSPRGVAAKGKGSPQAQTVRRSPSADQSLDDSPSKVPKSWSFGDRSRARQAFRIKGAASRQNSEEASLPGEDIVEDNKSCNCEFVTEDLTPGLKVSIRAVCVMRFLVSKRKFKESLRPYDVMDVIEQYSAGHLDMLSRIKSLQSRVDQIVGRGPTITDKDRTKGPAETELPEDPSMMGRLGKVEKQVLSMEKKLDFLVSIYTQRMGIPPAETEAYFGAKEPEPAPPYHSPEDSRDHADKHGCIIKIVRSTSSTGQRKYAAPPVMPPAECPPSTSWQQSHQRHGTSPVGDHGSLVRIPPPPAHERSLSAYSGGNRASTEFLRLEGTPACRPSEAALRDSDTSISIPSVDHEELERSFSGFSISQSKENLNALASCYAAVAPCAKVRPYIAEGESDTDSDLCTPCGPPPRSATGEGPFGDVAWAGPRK
Numbers stand for hits.

COc1ccc2c(c1)CCCN2C(N)=Nc1ccc(Cl)cc1 was read as KCNQ2 enhance inactive, KCNQ2 block inactive, Kir21 confirm 37% and HEK293 Tl flux inactive.
`CC(=O)/C=C(\C)Nc1ccccc1O` gave KCNQ2 block inactive.
For Cc1cccc(-c2cc(C(=O)Nc3ccncc3)c3ccccc3n2)c1 the results were KCNQ2 block inactive.
For COc1ccc(NC(=O)c2c3c(nc4ccccc24)CCC3)cc1 the results were KCNQ2 block inactive.
O=C(c1ccc(S(=O)(=O)N2CCCCCC2)cc1)N1CCN(c2ccccc2F)CC1 was read as KCNQ2 block inactive.
Screening CN1C(=O)C(CCC(=O)O)NC1=S (stereo not given) returned KCNQ2 enhance inactive and KCNQ2 block inactive.
`Cc1ccc(C(C)NC(=O)C2CCCC2)c(C)c1` (stereo not given) gave KCNQ2 enhance inactive and KCNQ2 block inactive.
Screening O=C(CNCc1ccccn1)N1CCc2ccccc2C1 returned KCNQ2 enhance inactive and KCNQ2 block inactive.
For COc1ccc(-n2cc(-c3ccccc3)c3c(NCCCN4CCOCC4)ncnc32)cc1 the results were KCNQ2 block inactive.
Screening CCc1ccccc1NC(=O)NC(C)c1ccc2c(c1)OCO2 (stereo not given) returned KCNQ2 enhance inactive and KCNQ2 block inactive.
`O=C(NC(=S)N1CCN(c2nc(-c3ccccc3)cs2)CC1)c1cncc(Br)c1` gave KCNQ2 enhance 17, KCNQ2 block inactive, Kir21 confirm inactive, HEK293 Tl flux 247%, CHO-K1 ctr inactive, KCNQ1 sel pot inactive, KCNQ2 pot confirm 18, Kir21 spec inactive and KCNQ2 W236L MoA inactive.
For Cc1ccc(OCC(O)CN2CCc3ccccc3C2)c(C)c1 (stereo not given) the results were KCNQ2 block inactive, Kir21 confirm 28% and HEK293 Tl flux inactive.
Screening C=CCC1(CC=C)CCCN1C(=O)c1cc(COc2ccc(C)nc2)on1 returned KCNQ2 block inactive.
CC(=O)c1ccc(NC(=O)COC(=O)c2ccccc2Sc2ccccc2C#N)cc1 was read as KCNQ2 enhance inactive and KCNQ2 block inactive.
`CCN(c1cccc(C)c1)S(=O)(=O)c1ccc2c(c1)NC(=O)CS2` gave KCNQ2 block inactive, Kir21 confirm 62% and HEK293 Tl flux inactive.
CC(C)Cn1c(SCC(=O)c2ccc(Cl)s2)nnc1-c1ccco1 was read as KCNQ2 enhance inactive, KCNQ2 block -6.82, Kir21 confirm 49.5% and HEK293 Tl flux 138.5%.
For CC(NC(=O)C12CC3CC(CC(C3)C1)C2)c1ccc2c(c1)OCCO2 (stereo not given) the results were KCNQ2 enhance inactive and KCNQ2 block inactive.
For CCN(CC)S(=O)(=O)c1ccc(NC(=O)CC(NC(C)=O)c2ccccc2)cc1 (stereo not given) the results were KCNQ2 block inactive.
CC1(C)CC(=O)C(C(C2=C(O)CC(C)(C)CC2=O)c2ccco2)C(=O)C1 (stereo not given) was read as KCNQ2 enhance 5.4, KCNQ2 block inactive, Kir21 confirm inactive, HEK293 Tl flux inactive, CHO-K1 ctr 135, KCNQ1 sel pot inactive, KCNQ2 pot confirm 42, Kir21 spec inactive and KCNQ2 W236L MoA inactive.
`COc1ccc(C2/C=C\CNCC(=O)N2Cc2ccc(F)cc2)cc1` (stereo not given) gave KCNQ2 block inactive.
Screening CCCCNc1c(-c2ccc(SC3CCCCC3)cc2)nc2ccccn12 returned KCNQ2 block inactive.
`CCOC(=O)C(C(=O)OCC)C(C(=O)OCC)N1CCOCC1` (stereo not given) gave KCNQ2 enhance 15, KCNQ2 block inactive, CHO-K1 ctr inactive, KCNQ1 sel pot 24, KCNQ2 pot confirm 35, Kir21 spec inactive and KCNQ2 W236L MoA inactive.
For CCCN1C(=O)/C(=C/c2ccc(C)s2)NC1=S the results were KCNQ2 enhance 14.7, KCNQ2 block inactive, Kir21 confirm inactive, HEK293 Tl flux 216.5%, CHO-K1 ctr inactive, KCNQ1 sel pot inactive, KCNQ2 pot confirm 66.1, Kir21 spec inactive and KCNQ2 W236L MoA inactive.
`O=c1c2cc(Br)ccc2nc(-c2cccc(C(F)(F)F)c2)n1O` gave KCNQ2 enhance 28, KCNQ2 block inactive, Kir21 confirm inactive, HEK293 Tl flux 611%, CHO-K1 ctr inactive, KCNQ1 sel pot inactive, KCNQ2 pot confirm 92, Kir21 spec 14 and KCNQ2 W236L MoA inactive.
`COc1ccc(-c2cc(C(F)(F)F)nc(N3CCN(c4ccc(F)cc4)CC3)n2)cc1OC` gave KCNQ2 enhance inactive and KCNQ2 block inactive.
COc1ccc(C)cc1NC(=O)CCNC(=O)c1ccco1 was read as KCNQ2 enhance inactive and KCNQ2 block inactive.
Screening CCCCc1cc(=O)oc2cc(OCC(=O)Nc3cccnc3)c(Cl)cc12 returned KCNQ2 enhance inactive and KCNQ2 block inactive.
Screening COc1ccc(NC(=O)[C@H](C)NC(=O)[C@@H]2Cc3ccccc3CN2C(=O)OC(C)(C)C)cc1 returned KCNQ2 block inactive.
For CCn1c(=O)n(CC)c2cc(N3CCCC3)c(NC(=O)c3cccc(C)c3)cc21 the results were KCNQ2 block inactive.
`COc1cccc(CCN2CCC(CNS(=O)(=O)c3cc(-c4cc(C)no4)ccc3C)CC2)c1` gave KCNQ2 block inactive.
Screening COc1ccc(S(=O)(=O)Nc2cc(C)ccc2OC)cc1C returned KCNQ2 block inactive, Kir21 confirm 77% and HEK293 Tl flux inactive.
COC(=O)c1ccccc1-n1cccc1C(=O)NP(=O)(N1CCOCC1)N1CCOCC1 was read as KCNQ2 block inactive.
COc1ccccc1CCNC(=O)C(=O)NCC1OCCCN1S(=O)(=O)c1ccc(F)cc1C (stereo not given) was read as KCNQ2 block inactive.
CSc1nc(-c2cccs2)c(C#N)c(=O)[nH]1 was read as KCNQ2 enhance inactive and KCNQ2 block inactive.
For CCOc1ccc(NS(=O)(=O)c2ccc(OC)c(C)c2)cc1 the results were KCNQ2 enhance inactive, KCNQ2 block inactive, Kir21 confirm inactive and HEK293 Tl flux inactive.
